From PubChem BioAssay AID411 (National Center for Advancing Translational Sciences (NCATS), 2006) come the findings set out here.

The campaign covered roughly 72,000 compounds. About 1,600 (2.2%) were called active. Shown is part of a subset that was picked to be rich in actives. Unmarked numbers belong to inactive results. The call rests on the fitted dose curve; in most records, active means well fitted inhibition curve with a large enough effect; inconclusive means small, poorly fitted or top-dose-only effect; inactive means flat fitted curve, though single readings scatter.
On the % scale 0 is the no-effect control and ±100 the full control effect; potency means the concentration at half of the fitted maximal effect.

For this assay, the target named is Luciferin 4-monooxygenase (Photinus pyralis) (UniProt P08659). Briefly: qHTS Assay for Inhibitors of Firefly Luciferase. Further: nearly all actives have a fitted effect of over 40% in size. The note with it: purified firefly luciferase, luminescence, 8 min; series mostly up to 57.1 µM; activity change, negative = inhibition: at the top concentration. In short, it runs like this: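 Luminescence read-out after 8 min at room temperature; enzyme reaction used luciferin plus 10 uM ATP (linear range) in imidazole buffer pH 7.2 with KCl, MgCl2, Tween 20 and BSA. Each sample was run as a titration.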
Chain of Luciferin 4-monooxygenase (Photinus pyralis) (P08659 whole entry, looked up): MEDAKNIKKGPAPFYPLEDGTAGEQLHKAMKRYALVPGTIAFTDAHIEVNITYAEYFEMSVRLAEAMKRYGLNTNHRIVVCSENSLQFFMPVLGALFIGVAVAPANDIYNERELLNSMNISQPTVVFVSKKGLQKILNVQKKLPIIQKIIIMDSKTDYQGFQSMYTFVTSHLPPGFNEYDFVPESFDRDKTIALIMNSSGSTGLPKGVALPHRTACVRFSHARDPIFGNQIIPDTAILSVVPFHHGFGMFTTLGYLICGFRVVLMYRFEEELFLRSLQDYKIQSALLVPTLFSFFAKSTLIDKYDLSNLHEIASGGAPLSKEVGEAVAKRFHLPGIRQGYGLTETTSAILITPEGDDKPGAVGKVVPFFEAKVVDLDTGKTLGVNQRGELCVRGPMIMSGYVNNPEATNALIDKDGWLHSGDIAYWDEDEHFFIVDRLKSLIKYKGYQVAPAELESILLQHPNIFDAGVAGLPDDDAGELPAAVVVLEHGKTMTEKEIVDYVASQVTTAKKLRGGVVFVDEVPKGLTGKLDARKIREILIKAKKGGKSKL
(In qHTS, concentration-response curves come from the screen itself.)
As for `O=C(c1ccc2c(c1)OCCO2)C1CCN(S(=O)(=O)c2cccc(F)c2)CC1`, the “activity change, negative = inhibition” value is 0.966%.
For `O=C(Nc1ccccc1C(F)(F)F)c1cc(-c2ccc(O)cc2)on1`, the “activity change, negative = inhibition” value was -4.79%.
Still for that read-out and setting: for `COc1cccc(-c2nc3n(n2)C(c2ccccc2Cl)C(C(N)=O)=C(C)N3)c1` (centres undefined) the value was -0.456%.
For the compound `Cc1nn2c3ccccc3nc2n(C)c1=O`, the “activity change, negative = inhibition” value was 0.967%.
Take `CCOc1nc(-c2ccc(OC)cc2)ccc1-c1noc(-c2cc(OC)c(OC)c(OC)c2)n1`: the “activity change, negative = inhibition” value was 1.4%.
Regarding `COc1ccc(-c2cc3ccc(OCc4nn[nH]n4)cc3oc2=O)cc1`, the Potency was 3.16 µM (active).
With `Cn1c(=NC(=O)CSCC(=O)N2CCCCC2)sc2ccccc21`, the “activity change, negative = inhibition” value was 1.33%.
As for `CCc1nc2ccccc2n(CCOCCOCCn2c(=O)c(CC)nc3ccccc32)c1=O`, the “activity change, negative = inhibition” value is 3.93%.
Same read-out and setting: for `O=S(=O)(O)c1nc2ccccc2n1Cc1ccc(Cl)cc1Cl` the value was 0.262% [at 25.5 µM]; for `COc1ccc(Cc2nnnn2CC(=O)O)cc1`, 2.34%.
Regarding `CN(C)/C=C1/C(=O)Nc2ccccc21`, the “activity change, negative = inhibition” value was 0.13%.
As to `CCc1cc2c(=O)c(-c3ccon3)c(N)oc2cc1OC`, the Potency is 3.98 µM (active).
As for `O=S(=O)(Nc1ccccn1)c1ccc(Oc2ccccc2)cc1`, the “activity change, negative = inhibition” value is -1.02%.
The same measure, in the same setting: for `CCOC(=O)C1C(=O)NC(N2CCN(c3ccccc3)CC2)=NC1c1ccco1` (centres undefined) the value was 2.05%.
The same measure, in the same setting: for `Cc1ccc(OCC(=O)Nc2ccc(-c3nnc(-c4ccco4)o3)cc2)cc1` the value was 0.889%; for `O=C(c1cn(-c2ccccc2)nc1-c1cccnc1)N1CCCCC1`, -2.89%.
Consider `O=C1C(c2ccccn2)=[N+]([O-])c2ccccc21`, for which the “activity change, negative = inhibition” value was -5.6%.
Same read-out and setting: for `CCOc1ccc(-c2nnn(CC(=O)N3CCN(c4ccc(OC)cc4)CC3)n2)cc1OCC` the value was -0.335%; for `O=S(=O)(c1cccs1)N1CCN(Cc2ccccc2)CC1`, 0.959%.
For `c1ccc2[nH]c(-c3nc4ccccc4[nH]3)nc2c1`, the Potency is 2.51 µM (active).
As to `Cc1nc(SCC(=O)Nc2cc(C)on2)c2c(C)c(C)sc2n1`, the “activity change, negative = inhibition” value was 1.36%.
Still for that read-out and setting: for `COc1ccc(C(=O)Nc2nncs2)c(OC)c1` the value was -26.7%; for `CCOC(=O)N1CCC(NC(=O)c2cnn3ccccc23)CC1`, 2.3%.
`C=CCn1c(SCc2nnc(-c3ccccc3)o2)nnc1C(O)c1ccccc1` (centres undefined): the “activity change, negative = inhibition” value was -0.126%.
Regarding `CC(=O)Cc1nsc(NC(=O)c2csc3c2CCCC3)n1`, the “activity change, negative = inhibition” value is -7.41%.
The same measure, in the same setting: for `CCOC(=O)c1sc(NC(=O)c2cc(S(=O)(=O)N3CCOCC3)ccc2C)nc1C` the value was 1.64%.
Take `CCOc1cc(C)c(Cl)cc1S(=O)(=O)n1nnc2ccccc21`: the “activity change, negative = inhibition” value was 1.16%.
On the same count and under the same terms, for `Cn1nnc(NC(=O)CSc2ncn[nH]2)n1` the value was -1.66%.
Turning to `CCOC(=O)C1C(=O)C=C(c2ccc(OC)cc2)CC1c1ccco1` (centres undefined), the Potency was 25.1 µM (active).
For the compound `Cc1nn2c3cc(N4CCOCC4)ccc3nc2c2ccccc12`, the Potency is 2 µM (active).
Regarding `c1ccc(-n2ncc3c(N4CCCC4)ncnc32)cc1`, the Potency was 5.01 µM (active).
For `CCOc1ccc(C(C)C)cc1S(=O)(=O)n1nc(C)cc1C`, the “activity change, negative = inhibition” value was 0.916%.
Take `NS(=O)(=O)c1cc(Cl)c(Cl)c(S(N)(=O)=O)c1`: the activity change, negative = inhibition was -1.68% [at 25.5 µM].
With `COc1ccc2[nH]c3cc4c(=O)c5cc(OC)ccc5[nH]c4cc3c(=O)c2c1`, the activity change, negative = inhibition is -0.432% [at 11.4 µM].
Regarding `CCn1nc(C(=O)OCC(=O)N2c3ccccc3CC2C)c2ccccc2c1=O` (centres undefined), the “activity change, negative = inhibition” value was -32.8%.
In the case of `CCn1ccnc1C[C@@H]1COc2ccccc2O1`, the Potency result is “inactive”.
On to `OCCCN1c2ccccc2Nc2nnc(-c3ccccc3)cc21`, for which the Potency was 3.98 µM (active).
For `C=CCSc1nc2ccccc2[nH]1`, the “activity change, negative = inhibition” value was -5.6%.
Regarding `COC(=O)c1sc(NC(=O)c2csc3c2CCCC3)nc1C`, the Potency was 10 µM (active).
On to `O=C(NCc1cccnc1)c1cn(-c2ccccc2)nc1-c1cccs1`, for which the Potency was 10 µM (active).
Regarding `CCCCc1cc(=O)oc2cc(C)cc(OCc3nn[nH]n3)c12`, the “activity change, negative = inhibition” value is 3.09%.
Still for that read-out and setting: for `COC(=O)[C@@H]1CC[C@H](C)[C@@H](c2ccc(C)cc2)N1C(=O)c1ccc(/C=N\OC[C@@H](O)COCc2ccco2)cc1` the value was -0.535% [at 11.4 µM]; for `COc1ccc(-c2nn(-c3ccccc3)cc2C(=O)Nc2nc(CC(C)=O)ns2)cc1`, 1.9%; for `C[C@@H]1C[C@H]2[C@@H]3C[C@H](F)C4=CC(=O)C=C[C@@]4(C)[C@]3(F)[C@H](O)C[C@]2(C)[C@@]1(O)C(=O)CO`, 0.574% [at 25.5 µM].
Same read-out and setting: for `COc1ccc(CCNC(=O)c2ccco2)cc1` the value was -4.8%; for `CCOc1ccc(OCc2ccc(C(=O)Nc3cccc(C)n3)o2)cc1`, 2.72%.
Turning to `COc1ccc(-n2ncc3c(N4CCCc5ccccc54)ncnc32)cc1`, the Potency was 12.6 µM (active).
Take `O=C(Nc1ccc2c(c1)OCCO2)C1CCCN(c2ncccn2)C1` (centres undefined): the Potency is 10 µM (active).
For the compound `O=C1CCC(C(=O)Nc2ccc(OC(F)F)cc2)N1` (centres undefined), the “activity change, negative = inhibition” value is -35%.
Same read-out and setting: for `Cn1c(CNC(=O)C(C)(C)C)nc2ccccc21` the value was 1.81%; for `COc1cc(-c2nc(-c3ccncc3)no2)cc(OC)c1OC`, -4.91%.
Same read-out and setting: for `Cc1nc2cnc(N3CCN(C)CC3)nc2n(CCC#N)c1=O` the value was 0.64% [at 11.4 µM].
As to `COc1ccc(-c2noc(-c3cccc(OC)c3OC)n2)cc1OC`, the Potency was 6.31 µM (active).
Regarding `c1ccc(-n2ncc3c2ncn2c(C4CCCCC4)nnc32)cc1`, the “activity change, negative = inhibition” value was 0.168%.
